Test results: PubChem BioAssay AID1159580 (chemical genetic matrix, 2015)
“And” between values parts separate entries of the source, which are not always exact repeats. Equal entries are not always repeated. Hit rate of the full screen: of about 5,500 compounds, about 2,000 (36%) were called active. Not shown: some 18% with an inconclusive outcome. Cut-off read from the data, not from the text of the source: active = normalized growth mostly below about 0.91 (no sharp cut-off); inconclusive = no clear call, values can overlap the other calls; inactive = mostly above about 0.92. This is one part of the list.

Assay: chemical genetic growth profiling, strain panel (AID 1159580);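 note: tested at 20 µM; growth read once vehicle control cultures reached saturation at 30 °C; 1 = growth at the plate median or of vehicle wells; lower values mean less growth of the strain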
Conditions: S. cerevisiae deletion strains, growth OD

Measured: normalized growth

COc1cc2ccc(=O)oc2cc1O
inactive: locus YAL013W, strain DEP1, hits give low values 1.03 | locus YAL021C, strain ccr4, hits give low values 0.958 | locus YAL026C, strain drs2, hits give low values 0.968 | locus YAL030W, strain snc1, hits give low values 0.977 | locus YBL061C, strain skt5, hits give low values 0.965 | locus YBR009C, strain hhf1, hits give low values 1.01 | locus YBR021W, strain FUR4, hits give low values 0.985 | locus YBR023C, strain chs3, hits give low values 0.958 | locus YBR171W, strain sec66, hits give low values 0.984 | locus YBR229C, strain ROT2, hits give low values 0.946 | locus YBR231C, strain swc5, hits give low values 0.966 | locus YBR279W, strain paf1, hits give low values 0.96 | locus YCL011C, strain gbp2, hits give low values 0.946 | locus YCL016C, strain dcc1, hits give low values 0.94 | locus YCL029C, strain bik1, hits give low values 0.979 | locus YCL069W, strain vba3, hits give low values 0.98 | locus YCR088W, strain abp1, hits give low values 0.985 | locus YDL005C, strain med2, hits give low values 0.992 | locus YDL035C, strain GPR1, hits give low values 0.97 | locus YDL040C, strain nat1, hits give low values 0.973 | locus YDL074C, strain BRE1, hits give low values 1.04 | locus YDL101C, strain DUN1, hits give low values 0.999 | locus YDL185W, strain tfp1, hits give low values 0.974 | locus YDL192W, strain arf1, hits give low values 1 | locus YDR001C, strain nth1, hits give low values 0.976 | locus YDR069C, strain doa4, hits give low values 0.995 | locus YDR101C, strain arx1, hits give low values 0.987 | locus YDR137W, strain rgp1, hits give low values 1 | locus YDR150W, strain NUM1, hits give low values 1 | locus YDR159W, strain sac3, hits give low values 0.941 | locus YDR162C, strain NBP2, hits give low values 0.953 | locus YDR195W, strain ref2 0.994 | locus YDR297W, strain sur2, hits give low values 0.99 | locus YDR318W, strain mcm21, hits give low values 0.992 | locus YDR334W, strain swr1, hits give low values 0.959 | locus YDR335W, strain msn5, hits give low values 0.96 | locus YDR388W, hits give low values 1 | locus YDR392W, strain spt3, hits give low values 0.883 | locus YDR502C, strain sam2, hits give low values 0.999 | locus YEL003W, strain gim4, hits give low values 0.987 | locus YEL037C, strain rad23, hits give low values 0.974 | locus YEL061C, strain CIN8 (second series), hits give low values 0.977 | locus YEL061C, strain CIN8, hits give low values 0.987 | locus YER015W, strain faa2, hits give low values 0.967 | locus YER016W, strain bim1, hits give low values 0.949 | locus YER110C, hits give low values 1.01 | locus YER111C, strain swi4, hits give low values 0.967 | locus YER155C, strain BEM2 (second series), hits give low values 1.01 | locus YER155C, strain BEM2, hits give low values 1 | locus YER167W, strain BCK2, hits give low values 0.984 | locus YFR010W, strain ubp6, hits give low values 0.996 | locus YGL078C, strain dbp3, hits give low values 1 | locus YGL086W, strain mad1, hits give low values 0.998 | locus YGL167C, strain pmr1, hits give low values 0.978 | locus YGL173C, strain kem1, hits give low values 1.02 | locus YGL227W, strain vid30, hits give low values 0.975 | locus YGL240W, strain doc1, hits give low values 1 | locus YGL248W, strain PDE1, hits give low values 0.998 | locus YGL253W, strain hxk2, hits give low values 0.939 | locus YGR078C, strain PAC10, hits give low values 1.02 | locus YGR135W, strain pre9, hits give low values 1 | locus YGR252W, strain gcn5, hits give low values 1 | locus YHR013C, strain ard1, hits give low values 0.916 | locus YHR027C, strain rpn1, hits give low values 0.968 | locus YHR030C, strain SLT2, hits give low values 0.987 and 0.966 | locus YHR079C, strain IRE1 (second series), hits give low values 1.01 | locus YHR079C, strain IRE1, hits give low values 0.976 | locus YHR094C, strain hxt1, hits give low values 0.992 | locus YHR129C, strain ARP1, hits give low values 0.994 | locus YHR142W, strain chs7, hits give low values 0.914 | locus YHR200W, strain rpn10, hits give low values 0.991 | locus YIL066C, strain RNR3, hits give low values 0.935 | locus YIL073C, strain SPO22, hits give low values 1.01 | locus YIL125W, strain kgd1, hits give low values 1 | locus YIR030C, strain dcg1, hits give low values 0.996 | locus YJL092W, strain hpr5, hits give low values 0.968 | locus YJL095W, strain BCK1 (second series), hits give low values 0.987 | locus YJL095W, strain BCK1, hits give low values 1.02 and 1.01 | locus YJL115W, strain asf1, hits give low values 0.952 | locus YJL129C, strain trk1, hits give low values 0.929 | locus YJL134W, strain LCB3, hits give low values 0.982 | locus YJL154C, strain vps35, hits give low values 0.973 | locus YJL164C, strain tpk1, hits give low values 0.979 | locus YJL166W, strain qcr8, hits give low values 1 | locus YJL168C, strain set2, hits give low values 0.995 | locus YJL187C, strain SWE1 (second series), hits give low values 1.03 | locus YJR043C, strain POL32, hits give low values 0.954 | locus YJR066W, strain TOR1, hits give low values 0.929 | locus YKL009W, strain mrt4, hits give low values 1 | locus YKL068W, hits give low values 0.992 | locus YKL085W, strain MDH1 (second series), hits give low values 0.995 | locus YKL085W, strain MDH1, hits give low values 0.995 | locus YKL160W, strain elf1, hits give low values 0.931 | locus YKR001C, strain vps1, hits give low values 0.987 | locus YKR026C, strain gcn3, hits give low values 0.983 | locus YKR091W, strain srl3, hits give low values 0.963 | locus YLL001W, strain dnm1, hits give low values 1 | locus YLL026W, hits give low values 0.971 | locus YLL041C, strain sdh2, hits give low values 0.999 | locus YLR027C, strain aat2, hits give low values 0.989 | locus YLR039C, strain RIC1, hits give low values 0.971 | locus YLR058C, strain SHM2, hits give low values 0.988 | locus YLR102C, strain apc9, hits give low values 1 | locus YLR113W, strain HOG1, hits give low values 1.04 | locus YLR221C, strain rsa3, hits give low values 1.03 | locus YLR258W, strain gsy2, hits give low values 0.95 | locus YLR262C, strain YPT6 (second series), hits give low values 0.982 | locus YLR262C, strain YPT6, hits give low values 0.969 | locus YLR268W, strain sec22, hits give low values 1.01 | locus YLR320W, strain mms22, hits give low values 1.01 | locus YLR330W, strain CHS5, hits give low values 0.988 | locus YLR342W, strain FKS1 (second series), hits give low values 0.988 | locus YLR342W, strain FKS1, hits give low values 0.973 | locus YLR357W, strain rsc2, hits give low values 0.947 | locus YLR370C, strain arc18, hits give low values 0.964 | locus YLR371W, strain rom2, hits give low values 0.994 | locus YLR384C, strain iki3, hits give low values 0.941 | locus YLR418C, strain cdc73, hits give low values 1 | locus YML016C, strain PPZ1, hits give low values 0.986 | locus YML032C, strain rad52, hits give low values 0.986 | locus YML120C, strain ndi1, hits give low values 1 | locus YML124C, strain tub3, hits give low values 1.01 | locus YMR058W, strain fet3, hits give low values 0.971 | locus YMR078C, strain ctf18, hits give low values 1 | locus YMR125W, strain sto1, hits give low values 0.97 | locus YMR129W, hits give low values 0.976 | locus YMR205C, strain PFK2, hits give low values 1 | locus YMR223W, strain ubp8, hits give low values 0.997 | locus YMR231W, strain pep5, hits give low values 0.992 | locus YMR307W, strain GAS1, hits give low values 0.904 | locus YNL067W, strain RPL9B, hits give low values 1.06 | locus YNL071W, strain lat1, hits give low values 0.986 | locus YNL183C, strain NPR1, hits give low values 0.975 | locus YNL209W, strain ssb2, hits give low values 0.968 | locus YNL233W, strain BNI4, hits give low values 1.07 | locus YNL248C, strain rpa49, hits give low values 0.903 | locus YNL250W, strain rad50, hits give low values 1.01 | locus YNL271C, strain bni1, hits give low values 0.994 | locus YNL298W, strain CLA4, hits give low values 0.994 | locus YNL307C, strain MCK1, hits give low values 1 | locus YNL322C, strain KRE1 (second series), hits give low values 0.948 | locus YNR049C, strain mso1, hits give low values 0.955 | locus YNR052C, strain pop2, hits give low values 1.03 | locus YOL012C, strain htz1 0.802 | locus YOL147C, strain pex11, hits give low values 0.999 | locus YOR001W, strain rrp6, hits give low values 1.03 | locus YOR061W, strain CKA2, hits give low values 0.975 | locus YOR069W, strain VPS5, hits give low values 0.987 | locus YOR070C, strain gyp1, hits give low values 0.975 | locus YOR080W, strain dia2, hits give low values 0.967 | locus YOR083W, strain WHI5, hits give low values 0.896 | locus YOR106W, strain vam3, hits give low values 0.923 | locus YOR136W, strain idh2, hits give low values 0.998 | locus YOR144C, strain elg1, hits give low values 1 | locus YOR184W, strain ser1, hits give low values 0.995 | locus YOR231W, strain MKK1, hits give low values 0.976 | locus YOR265W, strain rbl2, hits give low values 0.97 | locus YOR270C, strain vph1, hits give low values 0.923 | locus YOR290C, strain snf2, hits give low values 0.929 | locus YOR316C, strain cot1, hits give low values 0.994 | locus YPL051W, strain arl3, hits give low values 0.963 | locus YPL078C, strain atp4, hits give low values 0.939 | locus YPL106C, strain sse1, hits give low values 0.899 | locus YPL240C, strain hsp82, hits give low values 0.987 | locus YPL241C, strain CIN2, hits give low values 0.997 | locus YPL256C, strain CLN2, hits give low values 1.01 | locus YPR119W, strain clb2, hits give low values 0.995 | locus YPR141C, strain kar3, hits give low values 0.989 | locus YPR163C, strain tif3, hits give low values 0.989 | locus YPR167C, strain met16, hits give low values 0.997 | strain wtn01, hits give low values 1.01
